# PubChem BioAssay
# Calls of active or inactive are those of the source. Unless noted, the rule behind the calls is not given here.
# Key:
# [1] = resazurin metabolic signal in HepG2 cells – cell-based, resazurin fluorescence, 24 h, PK04 Diversity Set, profiling panel (AID 1172); details: HepG2 viability, higher = more signal
# [2] = budding yeast growth changes without added modifier – OD600, strain BY4716, 24 h, basal condition, primary screen (AID 1173); details: S. cerevisiae BY4716 growth, OD600, 24 h; higher = more signal, called active from +8 up or from −8 down
# [3] = viability profiling in MM1S myeloma cells – cell-based, resazurin fluorescence, basal, 24 h, PK04 Diversity Set, profiling panel (AID 1174); details: higher = more signal, called active from +8 up or from −8 down;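 note: MM1S multiple myeloma cell line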
# [4] = target: Dihydroorotate dehydrogenase (quinone), mitochondrial (Plasmodium falciparum (isolate 3D7)) (UniProt Q08210); experiment: inhibition of P. falciparum DHODH – biochemical, C-terminal His tag, absorbance 600 nm, primary screen (AID 1175); details: PfDHODH enzyme, DCIP absorbance 600 nm; higher = more signal, called active from +8 up or from −8 down;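 note: recombinant parasite enzyme with a five histidine tag at its C terminus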
# Dihydroorotate dehydrogenase (quinone), mitochondrial (Plasmodium falciparum (isolate 3D7)), sequence (Q08210 whole entry, looked up): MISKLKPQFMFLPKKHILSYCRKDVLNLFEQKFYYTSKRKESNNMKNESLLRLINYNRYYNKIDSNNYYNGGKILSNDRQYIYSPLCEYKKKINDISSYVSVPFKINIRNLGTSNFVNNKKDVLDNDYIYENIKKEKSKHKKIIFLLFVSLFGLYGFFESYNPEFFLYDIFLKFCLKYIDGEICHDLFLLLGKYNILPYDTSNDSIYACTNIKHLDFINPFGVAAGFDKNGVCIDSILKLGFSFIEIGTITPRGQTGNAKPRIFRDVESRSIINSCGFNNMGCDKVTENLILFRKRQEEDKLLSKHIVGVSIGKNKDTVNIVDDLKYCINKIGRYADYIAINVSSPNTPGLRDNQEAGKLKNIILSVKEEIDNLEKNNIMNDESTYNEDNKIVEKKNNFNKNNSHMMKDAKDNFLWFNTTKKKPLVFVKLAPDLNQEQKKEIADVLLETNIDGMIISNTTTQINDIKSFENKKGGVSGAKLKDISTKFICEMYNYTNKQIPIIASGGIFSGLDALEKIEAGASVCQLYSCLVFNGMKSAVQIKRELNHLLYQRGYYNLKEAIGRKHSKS
# [5] = inhibition of PAO1 biofilm formation – strain PAO1, LB-PBS medium, absorbance 600 nm, primary screen (AID 1176); details: P. aeruginosa PAO1 growth/biofilm, A600, 12 h; higher = more signal
# [6] = growth modulation of vineyard yeast isolate – strain RM11-1a, OD600, basal, 24 h, primary screen (AID 1177);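 note: cultures grown under basal conditions with no added stressor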; details: S. cerevisiae RM11-1a growth, OD600, 24 h; higher = more signal, called active from +8 up or from −8 down
# [7] = growth of efflux-deficient E. coli DRC39 – strain DRC39, OD650, 24 h, E. coli filamentation inducers, primary screen (AID 1178);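 note: growth measured as culture turbidity by optical density at 650 nm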; details: E. coli DRC39 acrAB, higher = more signal, called active from +8 up or from −8 down
# [8] = growth of efflux-deficient E. coli DRC39 – strain DRC39, OD650, 48 h, E. coli filamentation inducers, primary screen (AID 1179);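 note: screen aims at cell division blockers that make cells filament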; details: E. coli DRC39 delta-acrAB growth, higher = more signal, called active from +8 up or from −8 down
# [9] = viability profiling in RPMI8226 myeloma cells – cell-based, resazurin fluorescence, basal, 24 h, PK04 Diversity Set, profiling panel (AID 1180); details: higher = more signal;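 note: RPMI8826 multiple myeloma cell line at 5000 cells per well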
# [10] = target: E3 ubiquitin-protein ligase XIAP (Homo sapiens) (UniProt P98170); experiment: small molecules binding XIAP protein – biophysical, small-molecule microarray, fluorescence 635 nm, primary screen (AID 1181); details: higher = more signal;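 note: score merges 667 nm emission and signal to noise over triplicate slides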
# E3 ubiquitin-protein ligase XIAP (Homo sapiens), sequence (P98170 whole entry, looked up, the tested form may be a part): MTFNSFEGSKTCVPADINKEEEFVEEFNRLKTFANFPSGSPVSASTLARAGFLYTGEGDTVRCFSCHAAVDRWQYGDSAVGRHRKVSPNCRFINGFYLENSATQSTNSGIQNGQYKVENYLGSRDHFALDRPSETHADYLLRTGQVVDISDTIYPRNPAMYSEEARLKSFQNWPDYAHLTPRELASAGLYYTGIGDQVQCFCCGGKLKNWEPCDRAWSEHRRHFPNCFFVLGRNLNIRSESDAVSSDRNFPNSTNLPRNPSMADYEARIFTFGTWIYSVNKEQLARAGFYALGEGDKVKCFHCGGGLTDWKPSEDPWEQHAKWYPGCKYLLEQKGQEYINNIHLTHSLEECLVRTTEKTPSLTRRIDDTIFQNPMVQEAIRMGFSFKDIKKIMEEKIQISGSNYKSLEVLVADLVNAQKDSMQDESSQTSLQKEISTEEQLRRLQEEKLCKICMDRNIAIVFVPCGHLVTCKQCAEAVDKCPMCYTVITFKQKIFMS
# [11] = test system: XIP peptide (Xip251-270) binding; experiment: XIP fragment 251-270 binding compounds – biochemical, small-molecule microarray, fluorescence 635/667 nm, 0.1 µg/mL protein, primary screen (AID 1182); details: fluorescent protein binding, 635 nm, higher = more signal, called active from +8 up or from −8 down
# XIP peptide (Xip251-270) = experiment: compounds binding XIP fragment 251-270 – biochemical, small-molecule microarray, fluorescence 635/667 nm, 0.5 µg/mL protein, primary screen (AID 1183); details: fluorescence 635 nm, higher = more signal
# [12] = blood-stage malaria parasite viability loss – strain 3D7, DAPI fluorescence, 100 nL, primary screen (AID 1184);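 note: parasites grown inside human red blood cells in medium with human serum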; details: P. falciparum 3D7 growth, 3 d, higher = more signal
# [13] = target: Homeobox protein Hox-A13 (Mus musculus) (UniProt Q62424); experiment: disruptors of Hoxa13 oligonucleotide interaction – biochemical, fluorescence polarization, labeled oligonucleotide, primary screen (AID 1185); details: Hoxa13:DNA binding, 15 min, higher = more signal, called active from +8 up or from −8 down
# Homeobox protein Hox-A13 (Mus musculus), sequence (Q62424 whole entry, looked up): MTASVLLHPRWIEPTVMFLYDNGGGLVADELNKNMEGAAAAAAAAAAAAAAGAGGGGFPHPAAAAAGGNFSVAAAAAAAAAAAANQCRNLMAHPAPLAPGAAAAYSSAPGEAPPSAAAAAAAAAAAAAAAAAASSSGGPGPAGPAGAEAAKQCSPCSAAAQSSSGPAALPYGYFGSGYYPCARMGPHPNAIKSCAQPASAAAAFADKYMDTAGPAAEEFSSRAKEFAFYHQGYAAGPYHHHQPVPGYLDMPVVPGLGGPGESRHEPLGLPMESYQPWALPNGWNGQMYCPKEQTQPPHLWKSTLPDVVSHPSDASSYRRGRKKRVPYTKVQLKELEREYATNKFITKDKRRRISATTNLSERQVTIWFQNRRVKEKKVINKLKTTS
# [14] = blockers of DNA damage checkpoint Chk1 activation – imaging, HeLa, hydroxyurea, phospho-Chk1 antibody, percent positive cells, primary screen (AID 1186); details: hydroxyurea-induced phospho-Chk1 immunofluorescence imaging, higher = more signal
# [15] = blockers of DNA damage checkpoint Chk1 activation – imaging, HeLa, hydroxyurea, phospho-Chk1 nuclear intensity, primary screen (AID 1187); details: hydroxyurea-induced phospho-Chk1 immunofluorescence imaging, higher = more signal
smiles,measurement,setting,value
COCCOC(=O)N1C(=O)[C@@]2(c3cc(C#CCC(C(=O)OC)C(=O)OC)ccc31)[C@H](C(=O)N1CCN(c3ncccn3)CC1)[C@H]1C(=O)O[C@H](c3ccccc3)[C@H](c3ccccc3)N1[C@@H]2c1ccccc1OCCO,z-score,[1],-0.354
same,z-score,[2],1.51 (inactive)
same,z-score,[3],-0.0626 (inactive)
same,composite z-score,[4],-1.42 (inactive)
same,z-score,[5],3.78 (inactive)
same,z-score,[6],2.75 (inactive)
same,z-score,[7],0.284 (inactive)
same,z-score,[8],0.0336 (inactive)
same,z-score,[9],-0.5
same,composite z-score,[10],-0.0749
same,composite z-score,[11],0.171 (inactive)
same,composite z-score,XIP peptide (Xip251-270),0.679
same,z-score,[12],-2.03
same,z-score,[13],-0.504 (inactive)
same,z-score,[14],0.0845 (inactive)
same,z-score,[15],0.176 (inactive)
O=C1O[C@@H](c2ccccc2)[C@@H](c2ccccc2)N2[C@@H](c3ccccc3OCCO)[C@]3(C(=O)Nc4ccccc43)[C@@H](C(=O)Nc3nc4ccccc4s3)[C@H]12,z-score,[1],-0.699
same,z-score,[2],0.583 (inactive)
same,z-score,[3],-2.95 (inactive)
same,composite z-score,[4],0.905 (inactive)
same,z-score,[5],1.36 (inactive)
same,z-score,[6],1.11 (inactive)
same,z-score,[7],-0.986 (inactive)
same,z-score,[8],-1.25 (inactive)
same,z-score,[9],-5.15
same,composite z-score,[10],0.0975
same,composite z-score,[11],1.13 (inactive)
same,composite z-score,XIP peptide (Xip251-270),0.797
same,z-score,[12],-1.54
same,z-score,[13],1.91 (inactive)
same,z-score,[14],0.489 (inactive)
same,z-score,[15],0.794 (inactive)
[N-]=[N+]=Nc1ccccc1[C@@H]1OC(c2ccc(OCCCO)cc2)=N[C@]1(CCS(=O)(=O)c1ccccc1)C(N)=O,z-score,[1],0.396
same,z-score,[2],-0.0185 (inactive)
same,z-score,[3],-0.706 (inactive)
same,composite z-score,[4],0.796 (inactive)
same,z-score,[5],-0.291 (inactive)
same,z-score,[6],-0.0594 (inactive)
same,z-score,[7],0.326 (inactive)
same,z-score,[8],-0.397 (inactive)
same,z-score,[9],-0.699
same,composite z-score,[10],0.0975
same,composite z-score,[11],1 (inactive)
same,composite z-score,XIP peptide (Xip251-270),0.629
same,z-score,[12],-2.04
same,z-score,[13],-4.11 (inactive)
same,z-score,[14],-0.154 (inactive)
same,z-score,[15],-0.0216 (inactive)
CN(C)CCCCCCNC(=O)[C@H]1C[C@H]2C(=O)N3CCC[C@H]3C(=O)N2[C@H]1c1ccc(O)cc1,z-score,[1],-0.564
same,z-score,[2],-0.444 (inactive)
same,z-score,[3],0.472 (inactive)
same,composite z-score,[4],-1.76 (inactive)
same,z-score,[5],1.44 (inactive)
same,z-score,[6],-0.327 (inactive)
same,z-score,[7],0.113 (inactive)
same,z-score,[8],-0.523 (inactive)
same,z-score,[9],-0.0213
same,composite z-score,[10],0.23
same,composite z-score,[11],1.75 (inactive)
same,composite z-score,XIP peptide (Xip251-270),0.926
same,z-score,[12],-1.15
same,z-score,[13],-0.246 (inactive)
same,z-score,[14],-0.0982 (inactive)
same,z-score,[15],0.307 (inactive)
COCCCNC(=O)[C@@]1(C)c2ccccc2C(=O)N(C(C)C)[C@H]1c1ccc(CO)cc1,z-score,[1],-0.104
same,z-score,[2],0.836 (inactive)
same,z-score,[3],-0.18 (inactive)
same,composite z-score,[4],0.663 (inactive)
same,z-score,[5],0.208 (inactive)
same,z-score,[6],1.24 (inactive)
same,z-score,[7],0.32 (inactive)
same,z-score,[8],-0.279 (inactive)
same,z-score,[9],-0.316
same,composite z-score,[10],0.109
same,composite z-score,[11],-0.102 (inactive)
same,composite z-score,XIP peptide (Xip251-270),0.246
same,z-score,[12],-0.176
same,z-score,[13],-1.71 (inactive)
same,z-score,[14],-0.123 (inactive)
same,z-score,[15],-0.397 (inactive)
C=CC1(C(=O)OC)CC=C(C(=O)OC)CC1 (stereo not given),z-score,[1],0.249
same,z-score,[2],0.489 (inactive)
same,z-score,[3],0.501 (inactive)
same,composite z-score,[4],-2.11 (inactive)
same,z-score,[5],0.201 (inactive)
same,z-score,[6],-0.834 (inactive)
same,z-score,[7],-0.233 (inactive)
same,z-score,[8],1.19 (inactive)
same,z-score,[9],1.08
same,composite z-score,[10],-0.248
same,composite z-score,[11],0.552 (inactive)
same,composite z-score,XIP peptide (Xip251-270),0.992
same,z-score,[12],0.928
same,z-score,[13],-1.09 (inactive)
same,z-score,[14],-1.36 (inactive)
same,z-score,[15],-1.26 (inactive)
O=C1C[C@]2(c3ccc([N+](=O)[O-])cc3)C(=O)N(CC(F)(F)F)c3cc(CO)ccc3[C@H]2N1C1CCCCC1,z-score,[1],0.0882
same,z-score,[2],0.434 (inactive)
same,z-score,[3],0.679 (inactive)
same,composite z-score,[4],-1.69 (inactive)
same,z-score,[5],-0.686 (inactive)
same,z-score,[6],-0.0434 (inactive)
same,z-score,[7],0.235 (inactive)
same,z-score,[8],0.16 (inactive)
same,z-score,[9],0.964
same,composite z-score,[10],-0.273
same,composite z-score,[11],-0.0975 (inactive)
same,composite z-score,XIP peptide (Xip251-270),0.0582
same,z-score,[12],-0.762
same,z-score,[13],-1.39 (inactive)
same,z-score,[14],-0.219 (inactive)
same,z-score,[15],-0.125 (inactive)
CC1CC/C=C\[C@H]2OC34C=CCN(C(C)(C)C)C(=O)[C@H]3N(CCO)C(=O)[C@@H]4C2C(=O)O1 (stereo not given in full),z-score,[1],0.488
same,z-score,[2],-0.68 (inactive)
same,z-score,[3],-0.0542 (inactive)
same,composite z-score,[4],-0.0848 (inactive)
same,z-score,[5],0.22 (inactive)
same,z-score,[6],-0.546 (inactive)
same,z-score,[7],-0.344 (inactive)
same,z-score,[8],-0.519 (inactive)
same,z-score,[9],-0.138
same,composite z-score,[10],-0.309
same,composite z-score,[11],-0.892 (inactive)
same,composite z-score,XIP peptide (Xip251-270),0.833
same,z-score,[12],-0.162
same,z-score,[13],-5.01 (inactive)
same,z-score,[14],-0.878 (inactive)
same,z-score,[15],-0.798 (inactive)
COC(=O)[C@@]1(Cc2ccc(OC)cc2)[C@H]2c3cc(C(=O)N4CCCC4)n(Cc4ccc(C)c(F)c4F)c3C[C@H]2CN1C(=O)c1ccccc1,z-score,[1],0.273
same,z-score,[2],1.9 (inactive)
same,z-score,[3],-1.4 (inactive)
same,composite z-score,[4],0.104 (inactive)
same,z-score,[5],-0.843 (inactive)
same,z-score,[6],1.41 (inactive)
same,z-score,[7],0.35 (inactive)
same,z-score,[8],-0.237 (inactive)
same,z-score,[9],-1.59
same,composite z-score,[10],0.0683
same,composite z-score,[11],0.128 (inactive)
same,composite z-score,XIP peptide (Xip251-270),0.715
same,z-score,[12],-1.12
same,z-score,[13],-0.498 (inactive)
same,z-score,[14],-0.0213 (inactive)
same,z-score,[15],-0.423 (inactive)
C[N+](C)(C)CCCC[C@@H]1NC(=O)[C@H]2C[C@@H](C(=O)NCCCCCCNC(=O)CS)[C@@H](c3cccc(OCCO)c3)N2C1=O,z-score,[1],-0.191
same,z-score,[2],0.578 (inactive)
same,z-score,[3],-0.0499 (inactive)
same,composite z-score,[4],0.459 (inactive)
same,z-score,[5],-0.0896 (inactive)
same,z-score,[6],0.293 (inactive)
same,z-score,[7],0.474 (inactive)
same,z-score,[8],0.645 (inactive)
same,z-score,[9],-0.442
same,composite z-score,[10],-0.227
same,composite z-score,[11],0.173 (inactive)
same,composite z-score,XIP peptide (Xip251-270),0.487
same,z-score,[12],-0.135
same,z-score,[13],-1.87 (inactive)
same,z-score,[14],0.964 (inactive)
same,z-score,[15],1.2 (inactive)
